The source made the active and inactive calls. How the calls were made is not given here.
The molecules below were run against Large T antigen (Simian virus 40) (UniProt P03070) (assay: SV40 TAg ATPase inhibitors, biochemical, ADP-Hunter, purified TAg, synthesized compounds (AID 435001)). Details: ADP-Hunter fluorescence; series mostly up to 100 µM; inhibition: at the top concentration.
Sequence of Large T antigen (Simian virus 40) (P03070 whole entry, looked up): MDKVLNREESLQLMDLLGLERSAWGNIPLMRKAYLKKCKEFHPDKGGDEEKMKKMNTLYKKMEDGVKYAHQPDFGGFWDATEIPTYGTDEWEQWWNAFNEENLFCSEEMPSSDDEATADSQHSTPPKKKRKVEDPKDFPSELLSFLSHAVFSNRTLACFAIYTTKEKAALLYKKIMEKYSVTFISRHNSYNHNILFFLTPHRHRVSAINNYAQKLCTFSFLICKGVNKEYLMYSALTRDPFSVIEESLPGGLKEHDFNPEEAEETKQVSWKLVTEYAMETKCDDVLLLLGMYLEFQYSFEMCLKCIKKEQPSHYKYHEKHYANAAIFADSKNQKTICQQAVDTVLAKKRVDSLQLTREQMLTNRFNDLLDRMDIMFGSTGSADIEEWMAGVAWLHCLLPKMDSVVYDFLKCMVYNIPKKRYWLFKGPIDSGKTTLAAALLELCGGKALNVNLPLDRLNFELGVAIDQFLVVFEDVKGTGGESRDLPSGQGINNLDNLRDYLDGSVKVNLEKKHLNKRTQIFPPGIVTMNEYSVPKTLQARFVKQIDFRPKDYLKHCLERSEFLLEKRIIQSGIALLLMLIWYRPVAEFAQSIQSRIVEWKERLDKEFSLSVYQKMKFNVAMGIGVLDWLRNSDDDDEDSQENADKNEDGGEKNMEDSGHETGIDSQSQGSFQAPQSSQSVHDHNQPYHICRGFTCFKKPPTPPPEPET

inhibition, inactive:
COc1ccc(C(C)(C)c2ccc(OC)cc2)cc1 -5.01%
COc1ccc(C(C)(O)c2ccc(OC)cc2)cc1 -10.5%
C=C(c1ccc(OC)cc1)c1ccc(OC)cc1 -6.97%
COc1ccc(C2(c3ccc(OC)cc3)CC2)cc1 -7.64%

Source: PubChem BioAssay AID435001 (Southern Research Specialized Biocontainment Screening …, 2010)
